# The whole screen tested about 5,700 compounds, of which about 85 (1%) were called active. The sample holds actives, similar compounds and a random draw of the others, so the mix is not that of the screen. Cut-off read from the data, not from the text of the source: active = p53-positive nuclei above about 36% (passing the limit was not always enough); inactive = the rest.
# Tests used:
# [1] = p53 stabilisation in HPV-positive human cells, imaging, p53-positive nuclei imaging, 24 h, 48 h (AID 1508601); conditions: 24/48 h
# [2] = biological target: Cellular tumor antigen p53 (Homo sapiens) (UniProt P04637); assay: as above; conditions: 24/48 h, stronger effect = higher value
# [3] = measured here: cell number at 24 h, Library stock concentration: 3.33 mM
# [4] = measured here: cell number at 48 h, Library stock concentration: 3.33 mM
# [5] = Library stock concentration: 3.33 mM
# [6] = measured here: p53 positive nuclei at 24 h, Library stock concentration: 3.33 mM
# [7] = measured here: cell number at 24 h, concentration not given here
# [8] = measured here: cell number at 48 h, concentration not given here
# [9] = measured here: p53 positive nuclei at 24 h, concentration not given here
# [10] = measured here: cell number at 24 h, Library stock concentration: 10 mM
# [11] = measured here: cell number at 48 h, Library stock concentration: 10 mM
# [12] = Library stock concentration: 10 mM
# [13] = measured here: p53 positive nuclei at 24 h, Library stock concentration: 10 mM
# [14] = measured here: cell number at 24 h, Library stock concentration: 80 uM
# [15] = measured here: cell number at 24 h, Library stock concentration: 400 uM
# [16] = measured here: cell number at 24 h, Library stock concentration: 2 mM
# [17] = measured here: cell number at 48 h, Library stock concentration: 80 uM
# [18] = measured here: cell number at 48 h, Library stock concentration: 400 uM
# [19] = measured here: cell number at 48 h, Library stock concentration: 2 mM
# [20] = Library stock concentration: 80 uM
# [21] = Library stock concentration: 400 uM
# [22] = Library stock concentration: 2 mM
# [23] = measured here: p53 positive nuclei at 24 h, Library stock concentration: 80 uM
# [24] = measured here: p53 positive nuclei at 24 h, Library stock concentration: 400 uM
# [25] = measured here: p53 positive nuclei at 24 h, Library stock concentration: 2 mM
# Chain of Cellular tumor antigen p53 (Homo sapiens) (P04637 whole entry, looked up): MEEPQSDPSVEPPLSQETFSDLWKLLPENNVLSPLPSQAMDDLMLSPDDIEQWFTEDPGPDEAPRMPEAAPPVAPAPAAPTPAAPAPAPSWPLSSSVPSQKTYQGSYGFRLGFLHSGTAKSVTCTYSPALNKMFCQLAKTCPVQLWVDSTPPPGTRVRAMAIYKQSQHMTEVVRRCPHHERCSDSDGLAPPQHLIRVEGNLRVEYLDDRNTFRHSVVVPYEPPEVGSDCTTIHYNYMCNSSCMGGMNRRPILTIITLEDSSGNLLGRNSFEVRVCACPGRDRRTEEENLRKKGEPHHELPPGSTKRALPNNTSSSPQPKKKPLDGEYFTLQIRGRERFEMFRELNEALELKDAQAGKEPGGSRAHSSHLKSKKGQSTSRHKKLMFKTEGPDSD
smiles,measurement,setting,value
CC(C)CC(NC(=O)C(Cc1ccccc1)NC(=O)c1cnccn1)B(O)O (stereo not drawn),"nuclei count, normalised",[1]; [3],47.9%
same,"nuclei count, normalised",[1]; [4],41.9%
same,"p53-positive nuclei, normalised",[2]; [5],106% (active)
same,"p53-positive nuclei, normalised",[2]; [6],125%
CC(C)C[C@H](NC(=O)[C@@H](O)[C@H](N)Cc1ccccc1)C(=O)O,"nuclei count, normalised",[1]; [7],97.2%
same,"nuclei count, normalised",[1]; [8],105%
same,"p53-positive nuclei, normalised",[2]; concentration not given here,-0.0349% (inactive)
same,"p53-positive nuclei, normalised",[2]; [9],-0.0296%
CC(=O)NC(CSC(=S)NSc1ccc(SNC(=S)SCC(NC(C)=O)C(=O)O)cc1)C(=O)O (stereo not drawn),"nuclei count, normalised","[1]; measured here: cell number at 24 h, Library stock concentration: 500 nM",115%
same,"nuclei count, normalised","[1]; measured here: cell number at 24 h, Library stock concentration: 1.5 uM",108%
same,"nuclei count, normalised","[1]; measured here: cell number at 24 h, Library stock concentration: 4.6 uM",110%
same,"nuclei count, normalised","[1]; measured here: cell number at 24 h, Library stock concentration: 13.7 uM",114%
same,"nuclei count, normalised","[1]; measured here: cell number at 24 h, Library stock concentration: 41 uM",121%
same,"nuclei count, normalised","[1]; measured here: cell number at 24 h, Library stock concentration: 123 uM",119%
same,"nuclei count, normalised","[1]; measured here: cell number at 24 h, Library stock concentration: 370 uM",107%
same,"nuclei count, normalised","[1]; measured here: cell number at 24 h, Library stock concentration: 1.111 mM",105%
same,"nuclei count, normalised","[1]; measured here: cell number at 24 h, Library stock concentration: 3.333 mM",89.8%
same,"nuclei count, normalised",[1]; [10],64.7%
same,"nuclei count, normalised","[1]; measured here: cell number at 48 h, Library stock concentration: 500 nM",111%
same,"nuclei count, normalised","[1]; measured here: cell number at 48 h, Library stock concentration: 1.5 uM",111%
same,"nuclei count, normalised","[1]; measured here: cell number at 48 h, Library stock concentration: 4.6 uM",109%
same,"nuclei count, normalised","[1]; measured here: cell number at 48 h, Library stock concentration: 13.7 uM",109%
same,"nuclei count, normalised","[1]; measured here: cell number at 48 h, Library stock concentration: 41 uM",108%
same,"nuclei count, normalised","[1]; measured here: cell number at 48 h, Library stock concentration: 123 uM",108%
same,"nuclei count, normalised","[1]; measured here: cell number at 48 h, Library stock concentration: 370 uM",106%
same,"nuclei count, normalised","[1]; measured here: cell number at 48 h, Library stock concentration: 1.111 mM",105%
same,"nuclei count, normalised","[1]; measured here: cell number at 48 h, Library stock concentration: 3.333 mM",95.8%
same,"nuclei count, normalised",[1]; [11],68.4%
same,"p53-positive nuclei, normalised",[2]; Library stock concentration: 500 nM,-0.0484% (inactive)
same,"p53-positive nuclei, normalised",[2]; Library stock concentration: 1.5 uM,-0.0573% (inactive)
same,"p53-positive nuclei, normalised",[2]; Library stock concentration: 4.6 uM,0.0306% (inactive)
same,"p53-positive nuclei, normalised",[2]; Library stock concentration: 13.7 uM,-0.0501% (inactive)
same,"p53-positive nuclei, normalised",[2]; Library stock concentration: 41 uM,-0.00296% (inactive)
same,"p53-positive nuclei, normalised",[2]; Library stock concentration: 123 uM,-0.123% (inactive)
same,"p53-positive nuclei, normalised",[2]; Library stock concentration: 370 uM,-0.0406% (inactive)
same,"p53-positive nuclei, normalised",[2]; Library stock concentration: 1.111 mM,0.162% (inactive)
same,"p53-positive nuclei, normalised",[2]; Library stock concentration: 3.333 mM,-0.108% (inactive)
same,"p53-positive nuclei, normalised",[2]; [12],6.19% (inactive)
same,"p53-positive nuclei, normalised","[2]; measured here: p53 positive nuclei at 24 h, Library stock concentration: 500 nM",-0.173%
same,"p53-positive nuclei, normalised","[2]; measured here: p53 positive nuclei at 24 h, Library stock concentration: 1.5 uM",-0.118%
same,"p53-positive nuclei, normalised","[2]; measured here: p53 positive nuclei at 24 h, Library stock concentration: 4.6 uM",-0.113%
same,"p53-positive nuclei, normalised","[2]; measured here: p53 positive nuclei at 24 h, Library stock concentration: 13.7 uM",-0.173%
same,"p53-positive nuclei, normalised","[2]; measured here: p53 positive nuclei at 24 h, Library stock concentration: 41 uM",-0.0102%
same,"p53-positive nuclei, normalised","[2]; measured here: p53 positive nuclei at 24 h, Library stock concentration: 123 uM",-0.173%
same,"p53-positive nuclei, normalised","[2]; measured here: p53 positive nuclei at 24 h, Library stock concentration: 370 uM",-0.0536%
same,"p53-positive nuclei, normalised","[2]; measured here: p53 positive nuclei at 24 h, Library stock concentration: 1.111 mM",0.0142%
same,"p53-positive nuclei, normalised","[2]; measured here: p53 positive nuclei at 24 h, Library stock concentration: 3.333 mM",-0.0287%
same,"p53-positive nuclei, normalised",[2]; [13],16%
COc1cccc2ccc(-c3ccc(C(=O)N(C)C)cc3)nc12,"nuclei count, normalised",[1]; [7],97.5%
same,"nuclei count, normalised",[1]; [8],101%
same,"p53-positive nuclei, normalised",[2]; concentration not given here,0.00257% (inactive)
same,"p53-positive nuclei, normalised",[2]; [9],0.1%
c1ccc(C(OC2CCN(CCCc3nn[nH]n3)CC2)c2ccccc2)cc1,"nuclei count, normalised",[1]; [7],101%
same,"nuclei count, normalised",[1]; [8],102%
same,"p53-positive nuclei, normalised",[2]; concentration not given here,0.0542% (inactive)
same,"p53-positive nuclei, normalised",[2]; [9],0.308%
COc1ccc(-c2ccc3ncc4c(c3c2)n(-c2ccc(N3CCNCC3)c(C(F)(F)F)c2)c(=O)n4C)cn1,"nuclei count, normalised",[1]; [14],74.5%
same,"nuclei count, normalised",[1]; [15],49.8%
same,"nuclei count, normalised",[1]; [16],37.4%
same,"nuclei count, normalised",[1]; [3],46.3%
same,"nuclei count, normalised",[1]; [10],49.1%
same,"nuclei count, normalised",[1]; [17],70.7%
same,"nuclei count, normalised",[1]; [18],39.8%
same,"nuclei count, normalised",[1]; [19],21%
same,"nuclei count, normalised",[1]; [4],37.9%
same,"nuclei count, normalised",[1]; [11],37.2%
same,"p53-positive nuclei, normalised",[2]; [20],0.085% (inactive)
same,"p53-positive nuclei, normalised",[2]; [21],22.1% (inactive)
same,"p53-positive nuclei, normalised",[2]; [22],53.3% (active)
same,"p53-positive nuclei, normalised",[2]; [5],2.2% (inactive)
same,"p53-positive nuclei, normalised",[2]; [12],-0.138% (inactive)
same,"p53-positive nuclei, normalised",[2]; [23],0.126%
same,"p53-positive nuclei, normalised",[2]; [24],1.06%
same,"p53-positive nuclei, normalised",[2]; [25],14.2%
same,"p53-positive nuclei, normalised",[2]; [6],3.51%
same,"p53-positive nuclei, normalised",[2]; [13],-0.0446%
CCC(=O)N1CCN(c2ccc(-n3c(=O)ccc4cnc5ccc(-c6cnc7ccccc7c6)cc5c43)cc2C(F)(F)F)CC1,"nuclei count, normalised",[1]; [14],68.5%
same,"nuclei count, normalised",[1]; [15],59.7%
same,"nuclei count, normalised",[1]; [16],55.8%
same,"nuclei count, normalised",[1]; [10],43.7%
same,"nuclei count, normalised",[1]; [17],64.8%
same,"nuclei count, normalised",[1]; [18],49%
same,"nuclei count, normalised",[1]; [19],36.2%
same,"nuclei count, normalised",[1]; [11],21.9%
same,"p53-positive nuclei, normalised",[2]; [20],-0.0521% (inactive)
same,"p53-positive nuclei, normalised",[2]; [21],-0.0367% (inactive)
same,"p53-positive nuclei, normalised",[2]; [22],0.993% (inactive)
same,"p53-positive nuclei, normalised",[2]; [12],11.8% (inactive)
same,"p53-positive nuclei, normalised",[2]; [23],0.45%
same,"p53-positive nuclei, normalised",[2]; [24],0.126%
same,"p53-positive nuclei, normalised",[2]; [25],0.287%
same,"p53-positive nuclei, normalised",[2]; [13],0.768%
COc1cc(OC)cc(-c2ccc3ncc4ccc(=O)n(-c5ccc(N6CCNCC6)c(C(F)(F)F)c5)c4c3c2)c1,"nuclei count, normalised",[1]; [14],106%
same,"nuclei count, normalised",[1]; [15],104%
same,"nuclei count, normalised",[1]; [16],101%
same,"nuclei count, normalised",[1]; [10],45.6%
same,"nuclei count, normalised",[1]; [17],111%
same,"nuclei count, normalised",[1]; [18],107%
same,"nuclei count, normalised",[1]; [19],103%
same,"nuclei count, normalised",[1]; [11],30.1%
same,"p53-positive nuclei, normalised",[2]; [20],0.103% (inactive)
same,"p53-positive nuclei, normalised",[2]; [21],0.257% (inactive)
same,"p53-positive nuclei, normalised",[2]; [22],-0.11% (inactive)
same,"p53-positive nuclei, normalised",[2]; [12],10.5% (inactive)
same,"p53-positive nuclei, normalised",[2]; [23],-0.0535%
same,"p53-positive nuclei, normalised",[2]; [24],0.233%
same,"p53-positive nuclei, normalised",[2]; [25],0.0288%
same,"p53-positive nuclei, normalised",[2]; [13],11.7%
Cc1cn(C2OC(CO)C(O)C2F)c(=O)[nH]c1=O (stereo not drawn),"nuclei count, normalised",[1]; [3],108%
same,"nuclei count, normalised",[1]; [4],103%
same,"p53-positive nuclei, normalised",[2]; [5],-0.314% (inactive)
same,"p53-positive nuclei, normalised",[2]; [6],-0.356%
COC(=O)N1C(=O)[C@](c2ccccc2)(C2CCCC2)N1C(=O)OC,"nuclei count, normalised",[1]; [14],90.3%
same,"nuclei count, normalised",[1]; [15],87.6%
same,"nuclei count, normalised",[1]; [16],93.9%
same,"nuclei count, normalised",[1]; [10],90.1%
same,"nuclei count, normalised",[1]; [17],91.7%
same,"nuclei count, normalised",[1]; [18],93.5%
same,"nuclei count, normalised",[1]; [19],99.5%
same,"nuclei count, normalised",[1]; [11],96.9%
same,"p53-positive nuclei, normalised",[2]; [20],-0.0853% (inactive)
same,"p53-positive nuclei, normalised",[2]; [21],-0.162% (inactive)
same,"p53-positive nuclei, normalised",[2]; [22],0.00515% (inactive)
same,"p53-positive nuclei, normalised",[2]; [12],0.0597% (inactive)
same,"p53-positive nuclei, normalised",[2]; [23],-0.136%
same,"p53-positive nuclei, normalised",[2]; [24],-0.136%
same,"p53-positive nuclei, normalised",[2]; [25],0.165%
same,"p53-positive nuclei, normalised",[2]; [13],0.0248%

# Reference: PubChem BioAssay AID1508601 (ICCB-Longwood Screening Facility, Harvard Medical School, 2020)
